Screening results from PubChem BioAssay.
3T3 cytotox = kills NIH 3T3 cells. hit rate 4.3% among 94,000. NIH 3T3 viability, CellTiter-Glo ATP luminescence, 48-72 h. Potency, µM (series often up to 96.7 µM), actives largely listed as inhibitors; also: nearly all actives have a fitted effect of over 55% in size
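Cells were seeded at 400 per well, treated with pin-transferred compound, and kept 48 or 72 hr at 37 °C before CellTiter-Glo addition and luminescence imaging of cellular ATP.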
HEK cytotox = kills HEK 293 cells | AID 1345083 | Potency, µM (series often up to 115 µM), usual class: inhibitors | hit rate 6.6% among 94,000 | HEK 293 viability, ATP luminescence (CellTiter-Glo), 48-72 h; also: nearly all actives have a fitted effect of over 60% in size
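HEK 293 seeded at 250 cells/well receive compound via pintool. After 48 or 72 hr at 37 degree Celsius, 5% CO2 and 95% humidity, CellTiter-Glo is dispensed and luminescence read following 10 min at room temperature.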
FLuc inh-1 = blocks purified firefly luciferase enzyme activity | AID 1347043 | hit rate 2.5% among 76,000 | Potency, µM (series often up to 115 µM), hits mostly inhibitors | purified P. pyralis luciferase, luminescence, biochemical | P08659; also: nearly all actives have a fitted effect of over 65% in size
Target sequence (P08659 whole entry, looked up): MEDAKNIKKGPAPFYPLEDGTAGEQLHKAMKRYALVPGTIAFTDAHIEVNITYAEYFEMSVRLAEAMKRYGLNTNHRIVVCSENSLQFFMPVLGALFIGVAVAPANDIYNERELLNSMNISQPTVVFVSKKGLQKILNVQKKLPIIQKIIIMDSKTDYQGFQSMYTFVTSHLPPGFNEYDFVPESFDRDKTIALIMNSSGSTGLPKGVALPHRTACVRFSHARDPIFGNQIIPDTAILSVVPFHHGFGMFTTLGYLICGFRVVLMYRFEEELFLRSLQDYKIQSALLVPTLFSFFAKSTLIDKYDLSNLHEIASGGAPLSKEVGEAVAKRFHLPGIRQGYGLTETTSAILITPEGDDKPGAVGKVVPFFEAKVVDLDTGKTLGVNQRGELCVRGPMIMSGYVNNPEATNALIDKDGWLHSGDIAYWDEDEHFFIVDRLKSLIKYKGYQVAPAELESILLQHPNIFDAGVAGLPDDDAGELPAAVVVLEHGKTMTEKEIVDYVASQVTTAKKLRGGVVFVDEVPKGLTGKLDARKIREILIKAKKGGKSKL
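Biochemical qHTS: compound (6-point titration) added to 10uM D-luciferin plus 10uM ATP in Tris acetate pH 7.5 buffer with Mg, Tween-20 and BSA, then purified enzyme at 10nM; light output imaged.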
NPR1 antag = human Npr1 receptor antagonism. AID 1347048. hit rate 1.6% among 76,000. HEK293 hNpr1 GloSensor cGMP, ANP-stimulated luminescence. Potency, µM (top dose mostly 46.3 µM), most hits filed as inhibitors; calls by dose curve; also: nearly all actives have a fitted effect of over 60% in size
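Compound pre-incubated 30 min at room temperature on GloSensor-loaded HEK293 cells stably carrying hNpr1 and the pGS-40F cGMP biosensor. Stimulation uses hNppA at 0.1 nM final; luminescence is taken at baseline and 20 min post-agonist.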
FLuc SDR -ATP = stabilizes firefly luciferase without ATP | shares compounds with FLuc inh-1 | Purified FLuc-C-HiBiT, Nano-Glo HiBiT luminescence, no ATP | Potency, µM (doses to about 32.7 µM), most hits filed as activators | hit rate 7.8% among 1,300 | AID 1963318; also: nearly all actives have a fitted effect of over 55% in size
FLuc SDR ATP = stabilizes firefly luciferase with ATP present | shares compounds with FLuc inh-1 | purified FLuc-C-HiBiT + ATP, HiBiT complementation luminescence | Potency, µM (highest dose often 32.7 µM), actives largely listed as activators | hit rate 8.7% among 1,300 | AID 1963319;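 also: signal reports ligand binding via conformational change of the enzyme rather than luciferase catalysis; nearly all actives have a fitted effect of over 55% in size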
FLuc inh-2 = firefly luciferase enzyme inhibition. shares compounds with FLuc inh-1. purified FLuc-C-HiBiT enzyme, luciferin luminescence. Potency, µM (titrated, usually from 32.7 µM), usual class: inhibitors. hit rate 42% among 1,300. AID 1963320; also: nearly all actives have a fitted effect of over 70% in size
Hits are given with their value; - = inactive; ? = inconclusive; . = no result given. An excerpt weighted towards active compounds, which were near 11% of everything screened. Unless noted, calls follow the shape of the dose curve; as a rule, active = well fitted curve in the direction sought with a large enough effect; inconclusive = small, poorly fitted or top-dose-only effect, or another doubt; inactive = no such curve, though single readings can be large; an effect the other way counts as inactive or inconclusive.

SMILES | 3T3 cytotox | HEK cytotox | FLuc inh-1 | NPR1 antag | FLuc SDR -ATP | FLuc SDR ATP | FLuc inh-2
COc1ccc(NC(=O)Nc2cccc(-c3ccc(N4CCOCC4)nn3)c2)cc1F | - | ? | 0.398µM | 10µM | ? | ? | 0.881µM
CCOC(=O)C1CCN(C(=O)c2cc(-c3cc(Cl)cc(Cl)c3)c3nncn3n2)CC1 | - | - | . | . | . | . | .
CC(NC(=O)C1CCN(c2cc(C(F)(F)F)ncn2)CC1)c1ccccc1 (centres undefined) | ? | - | - | - | . | . | .
O=c1oc2c(CN3CCCC3)c(O)ccc2cc1-c1ccccc1 | . | . | . | . | - | - | -
CNC(=O)c1ccc(CN2CCCC(Nc3ccc(F)cc3)C2)o1 (centres undefined) | - | - | - | - | . | . | .
CNC(=O)N1CCC(C2CCN(Cc3ccc(F)c(OC)c3)C2)CC1 (centres undefined) | - | - | - | - | . | . | .
COc1cccc(CNc2nc3ccccc3c3nc(-c4cccc(C)c4)nn23)c1 | . | . | . | . | - | - | ?
CN(C)c1ccc2c(c1)CN(C(=O)c1cnn(C)c1)CCO2 | - | - | . | . | . | . | .
O=C1NCCCCCCN(S(=O)(=O)c2ccccc2)[C@H]2C[C@H](c3nc(-c4cccnc4)no3)C[C@@H]12 | - | - | - | - | . | . | .
c1ccc(Nc2cc3c(cn2)CN(Cc2ccn[nH]2)CCN3)cc1 | ? | ? | 7.94µM | - | - | - | ?
O=C(NC1CC1)c1ccc2nnc(-c3cccc(C(F)(F)F)c3)n2c1 | ? | - | . | . | . | . | .
Cc1ccc2nc(-c3ccc(NC(=O)C(F)(F)F)cc3)sc2c1 | . | . | . | . | - | ? | 0.785µM
COc1ccc(CNC(=O)Nc2cccc(-c3ccc(N4CCOCC4)nn3)c2)cc1 | - | ? | 0.891µM | - | ? | ? | 1.97µM
O=C(Nc1cccc(-c2ccc(N3CCOCC3)nn2)c1)Nc1cc(F)ccc1F | ? | 79.4µM | 0.891µM | 10µM | ? | ? | 2.48µM
Cc1ccc(-n2ncc3c(N4CCCC(C)C4)ncnc32)cc1C (centres undefined) | . | . | . | . | 3.51µM | 1.24µM | 0.157µM
CSc1cccc(NC(=O)Nc2cccc(-c3ccc(N4CCOCC4)nn3)c2)c1 | 35.5µM | 28.2µM | 0.794µM | ? | ? | ? | 1.57µM
Cc1ccc(-c2cc(C(=O)O)n(C)c2)cc1 | - | - | 15.8µM | - | - | ? | ?
CNC(=O)CCn1ncc2cc(OCc3ccccc3-c3cnn(C)c3)ccc21 | ? | ? | - | - | . | . | .
CSc1cccc(NC(=O)c2ccc3c(c2)N(C)C2CCCN2C3=O)c1 (centres undefined) | - | ? | 14.1µM | - | - | ? | ?
COC(=O)N1CCCC(C(=O)N2CCC(c3nc4ccncc4[nH]3)C2)C1 (centres undefined) | - | - | . | . | . | . | .
O=C(Nc1cccc(-c2ccc(N3CCCC3)nn2)c1)c1c(F)cccc1F | ? | 39.8µM | 7.08µM | - | ? | ? | 8.81µM
Cc1ccc(C(=O)Nc2ccc3oc(-c4ccccc4C)nc3c2)cc1 | . | . | . | . | - | - | -
CCSc1ccc(C(=O)Nc2ccc(-c3nc4ccc(C)cc4s3)cc2)cc1 | . | . | . | . | - | - | -
CS(=O)(=O)Nc1ccc(-c2nc3ccccc3s2)cc1 | . | . | . | . | ? | ? | 2.21µM
CNC(=O)CCn1ncc2cc(OCc3ccccc3-c3cccnc3OC)ccc21 | ? | ? | ? | - | . | . | .
SMILES | 3T3 cytotox | HEK cytotox | FLuc inh-1 | NPR1 antag | FLuc SDR -ATP | FLuc SDR ATP | FLuc inh-2
COc1ccccc1N1CCN(C(=O)C[C@@H]2CCNC[C@@H]2Cc2cc(-c3ccc(C(C)(C)C)cc3)on2)CC1 | ? | ? | - | - | . | . | .
O=C(Nc1cccc(-c2ccc(N3CCOCC3)nn2)c1)Nc1ccccc1F | ? | 17.8µM | 1.58µM | ? | ? | ? | 2.79µM
COc1ccc(NC(=O)Nc2cccc(-c3ccc(N4CCOCC4)nn3)c2)cc1 | - | ? | 1.12µM | 10µM | ? | ? | 1.76µM
Cc1c(NS(C)(=O)=O)cccc1-c1nc2ccccc2s1 | . | . | . | . | - | - | ?
COc1ccc(CNC(=O)Cn2cccc2C(=O)c2ccccc2C)cc1 | . | . | . | . | - | - | -
CCN(CC)C(=O)CCc1c(C)nn(-c2ccccc2)c1Oc1cccc(F)c1 | ? | ? | - | - | . | . | .
Cc1ccc(NC(=O)c2ccc3c(c2)N(C)C2CCCN2C3=O)cc1C (centres undefined) | - | - | 12.6µM | - | - | ? | ?
Cc1ccc(NC(=O)c2ccc3c(c2)N(C)C2CCCN2C3=O)cc1F (centres undefined) | - | ? | 1.26µM | ? | - | 4.42µM | 8.81µM
COc1ccc(C(=O)N2C[C@@H]3C[C@H](C2)c2ccc(NS(=O)(=O)c4ccccc4C#N)c(=O)n2C3)cc1 | - | - | - | - | . | . | .
CC(C)Oc1ccc(C(=O)Nc2nnc3n2CCS3)cc1 | . | . | . | . | - | ? | ?
O=C1CCCCC(C(=O)NCc2ccc(F)cc2)N1 (centres undefined) | - | - | - | - | . | . | .
CCc1cccc(NC(=O)Nc2cccc(-c3ccc(N4CCOCC4)nn3)c2)c1 | ? | 39.8µM | 2µM | ? | ? | - | 6.24µM
COc1cccc(C(=O)N2CCN(C(=O)c3nc4cccnc4n(Cc4ccccc4)c3=O)CC2)c1 | - | - | . | . | . | . | .
CN1CCC2(C1)CN(CC1CC1)c1ccc(C(=O)NCC3CC3)cc12 (centres undefined) | ? | ? | - | - | . | . | .
CCOC(=O)c1sc(NC(=O)CC[C@H]2NC(=O)c3ccccc3NC2=O)nc1C | ? | - | - | - | . | . | .
CCOc1cccc(NC(=O)CSc2ncc(-c3ccccc3)[nH]2)c1 | . | . | . | . | - | - | -
COCCn1cnc2ccc(-c3ccsc3)nc2c1=O | ? | - | ? | - | . | . | .
C[C@H](C(=O)NCCN1CCOCC1)C1CC[C@@]2(C)Cc3sc(-c4ccccc4)nc3[C@@H](C)[C@@H]2[C@H]1O (some centres undefined) | ? | ? | 11.2µM | ? | 2.21µM | ? | 0.989µM
Cc1cc(C)n(CCC(=O)N2CCC(CC(=O)N(C)Cc3ccccc3)C2)n1 (centres undefined) | - | - | . | . | . | . | .
CN1CCN(c2ccc(-c3cccc(N)c3)nn2)CC1 | - | - | 11.2µM | ? | - | ? | 6.24µM
O=C1Nc2ccc(-c3ccc(Cl)cc3)cc2C(=O)N2CCN(C(=O)c3cccs3)C[C@H]12 | ? | - | - | - | . | . | .
COC(=O)CNC(=O)[C@@H]1CCCN1c1nccc(Nc2ccccc2OC)n1 | - | - | . | . | . | . | .
O=C(NC1C[C@H]2CC[C@@H](C1)N2C(=O)C1CCCC1)c1ccc(F)cc1 (some centres undefined) | - | - | . | . | . | . | .
Cn1cc(-c2ccc(Cl)cc2)cc1C(=O)O | ? | ? | ? | - | - | - | -
CN1c2cc(C(=O)Nc3cc(F)ccc3F)ccc2C(=O)N2CCCCCC21 (centres undefined) | ? | ? | 11.2µM | - | - | ? | ?
Cc1cn2nc(C(=O)Nc3ccc(C(=O)N4CCCC4)cc3)cc2c(=O)[nH]1 | ? | ? | 7.94µM | - | ? | ? | 9.89µM
COc1cc(-c2nc(CN3CCSCC3)c(C)o2)ccc1F | - | - | - | - | . | . | .
Cc1ccc(-c2ncc(NC(=O)c3ccccc3F)cn2)cc1 | - | - | 0.562µM | ? | - | ? | 1.97µM
CCc1ccccc1NC(=O)c1cc2c(=O)[nH]c(C)cn2n1 | - | - | 12.6µM | - | - | - | ?
